Inhibition data for 27 compounds are collected here from ChEMBL document CHEMBL4808148, “HDAC6 screening dataset using tau-based substrate in an enzymatic assay yields selective inhibitors and activators” (2021).

Molecules are shown by their SMILES. Out of some 5,600 compounds screened, about 150 (2.7%) showed an effect of 50% or more. Only a selection was taken, and strong results are over-represented in it overall.

The target in this experiment is T1, Protein deacetylase HDAC6 (Homo sapiens) (UniProt Q9UBN7).
T1 sequence (whole entry): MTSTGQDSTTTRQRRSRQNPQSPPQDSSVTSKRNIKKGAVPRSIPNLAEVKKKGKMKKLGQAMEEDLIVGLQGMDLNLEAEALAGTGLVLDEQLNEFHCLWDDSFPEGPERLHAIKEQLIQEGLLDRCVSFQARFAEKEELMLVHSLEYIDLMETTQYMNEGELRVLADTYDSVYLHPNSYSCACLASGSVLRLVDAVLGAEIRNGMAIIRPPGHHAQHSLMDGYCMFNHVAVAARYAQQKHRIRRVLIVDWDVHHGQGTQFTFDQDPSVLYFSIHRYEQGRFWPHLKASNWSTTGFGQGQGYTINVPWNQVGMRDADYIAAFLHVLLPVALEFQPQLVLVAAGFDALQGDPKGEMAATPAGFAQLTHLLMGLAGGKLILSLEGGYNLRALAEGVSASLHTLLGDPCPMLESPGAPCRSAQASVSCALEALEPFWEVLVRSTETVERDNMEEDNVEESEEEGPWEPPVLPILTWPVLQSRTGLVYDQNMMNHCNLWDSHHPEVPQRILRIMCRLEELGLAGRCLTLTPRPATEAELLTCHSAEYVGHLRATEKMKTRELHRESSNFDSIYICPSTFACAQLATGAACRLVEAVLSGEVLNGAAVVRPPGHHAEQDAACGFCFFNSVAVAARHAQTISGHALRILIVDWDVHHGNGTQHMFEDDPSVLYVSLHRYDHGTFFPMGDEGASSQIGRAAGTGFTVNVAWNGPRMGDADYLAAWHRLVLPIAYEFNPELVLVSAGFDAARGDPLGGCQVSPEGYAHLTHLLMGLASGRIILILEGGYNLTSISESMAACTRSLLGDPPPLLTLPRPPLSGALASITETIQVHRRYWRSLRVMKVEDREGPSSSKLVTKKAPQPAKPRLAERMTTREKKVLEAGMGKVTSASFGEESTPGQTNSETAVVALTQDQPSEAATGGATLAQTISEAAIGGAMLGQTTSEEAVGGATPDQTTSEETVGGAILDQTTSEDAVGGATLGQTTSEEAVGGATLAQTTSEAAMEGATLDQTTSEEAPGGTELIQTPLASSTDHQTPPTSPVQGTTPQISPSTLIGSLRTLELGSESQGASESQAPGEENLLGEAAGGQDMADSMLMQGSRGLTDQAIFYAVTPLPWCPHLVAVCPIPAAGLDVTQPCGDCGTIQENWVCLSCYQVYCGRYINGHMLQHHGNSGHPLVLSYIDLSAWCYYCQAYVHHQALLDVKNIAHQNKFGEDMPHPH
The conditions noted are these: at 10 µM.
Broadly, the inhibition is the relative decrease from the control value, in per cent. With `C[N+](C)(C)[C@@H](Cc1c[nH]c(=S)[nH]1)C(=O)[O-]`, the inhibition was found to be 0.31%.
Turning to `CC(C)Oc1ccc(-c2cnc3c(-c4ccnc5ccccc45)cnn3c2)cc1`, the inhibition was -1.97%.
With `Cc1ccc(S(=O)(=O)Nc2ccc3c(c2)c(C(=O)C(F)(F)F)cn3CC(=O)N[C@@H](CC(C)C)C(=O)O)cc1` the figure was -4.82%; with `Cc1oc2ccccc2c1CNC(=O)NCc1cccs1`, 2.62%.
As for `CN1C(=O)C(N2CCCCC2)S/C1=C\C(=O)O` (configuration not stated), the inhibition is 0.03%.
With `CN1CCN(c2cccc(Nc3nc4c(-c5ccc(S(C)(=O)=O)cc5)cccn4n3)c2)CC1` the figure was -1.82%; with `O=C1NN(C(=O)Nc2ccc(Br)cc2)[C@@H](c2ccccc2)[C@@H]1c1ccccc1`, 13.1%.
With `Cc1cc(/C=C2\SC(=O)N(c3ccccc3)C2=O)c(C)n1-c1cccnc1`, the inhibition was determined as 66.1%.
The same measure for `O=C(O)c1ccccc1NCCc1ccccc1`: 7.74%.
As for `CC(C)(CCCCCC(O)CCCCCC(C)(C)C(=O)O)C(=O)O`, the inhibition was found to be 1.13%.
For `CC(C)Oc1ccc(-c2nn([C@@H](C)c3oc4ccc(F)cc4c(=O)c3-c3cccc(F)c3)c3ncnc(N)c23)cc1F`, the inhibition is 2.17%.
For `N=C(N)NC(=O)c1nc(Cl)c(N)nc1N`, the inhibition was -8.95%.
On to `CC(C)(C)c1ccc(O)cc1`, for which the inhibition is -5.54%.
As for `O=C(Nc1ccc(Cl)cc1)Nc1ccc(Cl)c(Cl)c1`, the inhibition is -2.56%.
`COc1cc(NC(=O)c2ccccn2)ccc1Cl`: the inhibition is 94.4%.
On to `CN1CCN(Cc2ccc(Nc3ncc(Cl)c(Nc4ccccc4S(=O)(=O)N(C)C)n3)cc2)CC1`, for which the inhibition came to -1.57%.
Turning to `CCS(=O)(=O)N(C)[C@H]1c2cc(C#N)ccc2OC(C)(C)[C@@H]1O`, the inhibition is -5.99%.
Turning to `c1ccc(CCNc2nc(-c3ccccc3)cs2)cc1`, the inhibition stood at 83.7%.
Consider `O=c1c(O)c(-c2ccc(O)c(O)c2)oc2cc(O)cc(O)c12`, for which the inhibition was 49.9%.
Regarding `C[C@H](Nc1cc(NS(=O)(=O)N2CCC2)nc(SCc2cccc(F)c2F)n1)[C@@H](O)CO`, the inhibition came to -3.66%.
The same measure for `O=C(c1cc(S(=O)(=O)Nc2ccccc2F)c(F)cc1Cl)N1CCN2CCC[C@@H]2C1`: -3.32%; for `Cn1c(/C=C/C(=O)NO)ccc1/C=C/C(=O)c1cccc(F)c1`: 76.3%; for `CNC(=O)c1cccc2cc(Oc3ccnc4cc(OCC5(N)CC5)c(OC)cc34)ccc12`: 11.4%.
`CC(=O)N(O)[C@@H]1c2cc(C#N)ccc2OC(C)(C)[C@H]1O`: the inhibition was determined as -2.08%.
Take `O=c1cc(-c2ccc(O)c(O)c2)oc2cc(O)cc(O)c12`: the inhibition is 51.1%.
For `COc1cc(O)c(C(=O)c2ccccc2)cc1S(=O)(=O)O`, the inhibition was 2.56%.
As to `C=C1C(=O)O[C@@H]2[C@H]3C(C)=CC[C@@]34O[C@@]4(C)CC[C@@H]12`, the inhibition was 4.41%.
